Experiment [1] in a line: ATG_CRE_CIS: Attagene CIS-FACTORIAL HepG2 Assay for human cAMP Responsive Element (CRE) binding protein 3 (AID 2282926). The following applies: HepG2 CRE cis-reporter, Attagene multiplexed mRNA; actives raise or lower the signal. In a few lines: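 Capillary electrophoresis of 6-FAM-labelled, HpaI-digested PCR products quantified reporter transcripts. These came from HepG2 transiently transfected with cis-element reporters and exposed to test chemicals for 24 hours, with DMSO defining baseline activity.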

The target in experiment [2] is CCAAT/enhancer-binding protein beta (Homo sapiens) (UniProt P17676). Description: ATG_C_EBP_CIS: Attagene CIS-FACTORIAL HepG2 Assay for human CCAAT/Enhancer Binding Protein (C/EBP) beta (AID 2282927). Particulars: HepG2 Attagene cis-factorial transcription factor reporter; actives raise or lower the signal. Summed up:
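Following a 24 h incubation with test chemical, transfected HepG2 cells yielded RNA whose reporter transcripts were quantified by RT-PCR and fluorescent capillary electrophoresis, with DMSO serving as baseline for bidirectional fitting.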

Experiment [3] is described as follows: ATG_CMV_CIS: Attagene CIS-FACTORIAL HepG2 Assay for human CMV (Internal Marker) (AID 2282928).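 Note: endpoint acts as a background internal control marker rather than a target.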 Particulars: HepG2 CMV promoter reporter, transcription factor profiling; actives raise or lower the signal. Summed up:
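Readout: fluorescent reporter cDNA fragments separated by capillary electrophoresis after RT-PCR and HpaI cut. Cells: HepG2 carrying transfected cis-promoter reporter constructs, dosed 24 h. Endpoint serves as background internal-marker control, fit bidirectionally versus DMSO.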

Experiment [4] in a line: ATG_DR4_LXR_CIS: Attagene CIS-FACTORIAL HepG2 Assay for human Liver X Receptor (LXR), DR4 submotif (AID 2282929). Particulars: HepG2 Attagene DR4 cis-reporter, mRNA transcription; actives raise or lower the signal. In a few lines:
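After transient transfection with multiplexed cis-promoter reporter units, HepG2 cells received test chemicals for 24 h. Reporter mRNA induction, detected by fluorescence after RT-PCR and capillary electrophoresis, was scored relative to DMSO.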

Experiment [5] deals with Aryl hydrocarbon receptor (Homo sapiens) (UniProt P35869). The experiment is described as follows: ATG_Ahr_CIS: Attagene CIS-FACTORIAL HepG2 Assay for human Aryl Hydrocarbon Receptor (Ahr) (AID 2282930). The following applies: HepG2 AhR cis-factorial reporter transcription; actives raise or lower the signal. Summed up: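 Values derive from bidirectional fitting against DMSO negative control. Underlying signal: cis-element reporter mRNA in transiently transfected HepG2, harvested 24 h post-dose and measured by RT-PCR plus capillary electrophoresis.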

Experiment [6] in a line: ATG_AP_1_CIS: Attagene CIS-FACTORIAL HepG2 Assay for human Activator Protein 1 (AP-1) (AID 2282931). The following applies: HepG2 Attagene cis-factorial AP-1 reporter mRNA; actives raise or lower the signal. In a few lines:
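After 24 h incubation with test chemical, RNA from transfected HepG2 cells was reverse-transcribed, amplified, fluorescently labelled and digested before capillary electrophoresis. Reporters were driven by cis-regulatory promoters; activity fitted bidirectionally versus DMSO.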

A short description of experiment [7]: ATG_AP_2_CIS: Attagene CIS-FACTORIAL HepG2 Assay for human Activator Protein 2 (AP-2) (AID 2282932). The following applies: HepG2 AP-2 cis-reporter, Attagene transcription factor profiling; actives raise or lower the signal. In a few lines:
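Assay in transfected HepG2 with promoter-regulated reporters, 24 h incubation after dosing. Signal is reporter mRNA fluorescence (RT-PCR, capillary electrophoresis), analysed for both increases and decreases relative to DMSO controls.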

Experiment [8] can be described thus: ATG_BRE_CIS: Attagene CIS-FACTORIAL HepG2 Assay for human Bone Morphogenetic Protein (BMP) Response Element (BRE) (AID 2282933). Particulars: HepG2 BMP response element reporter, Attagene transcription factor profiling; actives raise or lower the signal. In a few lines:
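Endogenous transcription factor activity read in transiently transfected HepG2 cells after 24 h chemical exposure. Bidirectional curve fitting against DMSO; readout is reporter transcript level by RT-PCR with capillary electrophoresis of labelled products.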

In experiment [9] the target is Transcription factor E2F1 (Homo sapiens) (UniProt Q01094). The experiment is described as follows: ATG_E2F_CIS: Attagene CIS-FACTORIAL HepG2 Assay for human E2F Transcription Factor 1 (AID 2282935). Particulars: HepG2 Attagene cis-reporter, E2F reporter RNA transcripts; actives raise or lower the signal. Summed up:
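In this cis-factorial format, endogenous factor activity drives transfected reporters in HepG2; transcripts collected at 24 h are quantified by fluorescence after RT-PCR and capillary separation.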

The nature of experiment [10]: ATG_EGR_CIS: Attagene CIS-FACTORIAL HepG2 Assay for human Early Growth Response 1 (EGR1) (AID 2282938). Particulars: HepG2 Attagene CIS-FACTORIAL EGR reporter mRNA; actives raise or lower the signal. Summed up:
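Fluorescent capillary-electrophoresis signal of reporter cDNA fragments serves as read-out. HepG2 cells bear transiently transfected cis-promoter reporter units and are exposed 24 h; gain- or loss-of-signal is fitted against DMSO.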

Experiment [11] is described as follows: ATG_M_19_CIS: Attagene CIS-FACTORIAL HepG2 Assay for M19 Transcription Factor (Internal Marker) (AID 2282939). The following applies: HepG2 Attagene CIS-FACTORIAL M19 internal marker reporter; actives raise or lower the signal. Summed up: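 Internal marker readout, fitted in both directions against DMSO, from HepG2 cells carrying transfected cis-element reporter constructs; RT-PCR and capillary electrophoresis of reporter mRNA after 24 h exposure.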

Experiment [12] can be described thus: ATG_Ets_CIS: Attagene CIS-FACTORIAL HepG2 Assay for human Erythroblast Transformation Specific (ETS) (AID 2282941). Particulars: HepG2 ETS cis-reporter transcription, actives raise or lower the signal. In a few lines:
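RT-PCR/capillary electrophoresis fluorescence read-out of reporter mRNA; HepG2 transient multi-reporter transfection; 24 h compound exposure; gain or loss of signal fitted bidirectionally relative to DMSO.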

Experiment [13] deals with Hepatocyte nuclear factor 3-beta (Homo sapiens) (UniProt Q9Y261). The experiment is described as follows: ATG_FoxA2_CIS: Attagene CIS-FACTORIAL HepG2 Assay for human Forkhead box A2 (FOXA2) (AID 2282942). The following applies: HepG2 cis-reporter transcription factor activity, 24 h; actives raise or lower the signal. In a few lines:
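Fluorescence signal of reporter cDNA fragments, separated by capillary electrophoresis, reflects endogenous transcription factor activity in transfected HepG2 after 24 h. Both increases and decreases fitted against DMSO.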

The nature of experiment [14]: ATG_FoxO_CIS: Attagene CIS-FACTORIAL HepG2 Assay for human Forkhead box O (FoxO) (AID 2282943). The following applies: HepG2 Attagene cis-reporter, FoxO element, mRNA; actives raise or lower the signal. Summed up: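 Values reflect reporter mRNA induction or loss in HepG2 cells 24 h post-dosing, fitted bidirectionally with DMSO as negative control and baseline. Detection used RT-PCR and fluorescence capillary electrophoresis.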

Experiment [15] in a line: ATG_GATA_CIS: Attagene CIS-FACTORIAL HepG2 Assay for human GATA Binding Protein (AID 2282944). The following applies: HepG2 GATA cis-element reporter, Attagene multiplex mRNA; actives raise or lower the signal. In a few lines:
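Reporter transcripts from a GATA cis-regulated unit, among multiplexed reporters in transfected HepG2 cells, were measured by RT-PCR with capillary electrophoresis after 24 h dosing. Induction or loss scored relative to DMSO.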

The nature of experiment [16]: ATG_GLI_CIS: Attagene CIS-FACTORIAL HepG2 Assay for human Zinc Finger Protein GLI1 (AID 2282945). The following applies: HepG2, Attagene cis-factorial reporter mRNA, GLI element; actives raise or lower the signal. Summed up: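 HepG2 cells transiently transfected with cis-promoter multiplexed reporter units report endogenous transcription factor activity. After 24 h chemical exposure, reporter mRNA was quantified by RT-PCR, 6-FAM labelling, HpaI digestion and capillary electrophoresis, with bidirectional fitting against DMSO.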

The nature of experiment [17]: ATG_E_Box_CIS: Attagene CIS-FACTORIAL HepG2 Assay for human Enhancer Box (E-box) (AID 2282936). The following applies: HepG2 E-box cis-reporter transcription, actives raise or lower the signal. Summed up: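 Measured 24 h post-dosing in HepG2 cells transfected with multiple cis-regulated reporter units, signal being reporter mRNA induction detected by fluorescent RT-PCR with capillary electrophoresis; gain or loss fitted against DMSO.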

The nature of experiment [18]: ATG_M_61_CIS: Attagene CIS-FACTORIAL HepG2 Assay for M61 Transcription Factor (Internal Marker) (AID 2282937). Particulars: HepG2 Attagene CIS-FACTORIAL M61 internal marker reporter; actives raise or lower the signal. In a few lines: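 Using transiently transfected HepG2 liver cells, reporter transcript levels were assessed 24 h post-dosing by RT-PCR and capillary electrophoresis. Changes in either direction were fitted relative to DMSO controls.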

Activity calls are given as the source filed them. Rule for the calls: active = hit-call score of the fitted dose curve at least 0.9, where 1 is the maximum; inactive = score below 0.9.

Sequence of Hepatocyte nuclear factor 3-beta (Homo sapiens) (Q9Y261 whole entry, looked up, the tested form may be a part): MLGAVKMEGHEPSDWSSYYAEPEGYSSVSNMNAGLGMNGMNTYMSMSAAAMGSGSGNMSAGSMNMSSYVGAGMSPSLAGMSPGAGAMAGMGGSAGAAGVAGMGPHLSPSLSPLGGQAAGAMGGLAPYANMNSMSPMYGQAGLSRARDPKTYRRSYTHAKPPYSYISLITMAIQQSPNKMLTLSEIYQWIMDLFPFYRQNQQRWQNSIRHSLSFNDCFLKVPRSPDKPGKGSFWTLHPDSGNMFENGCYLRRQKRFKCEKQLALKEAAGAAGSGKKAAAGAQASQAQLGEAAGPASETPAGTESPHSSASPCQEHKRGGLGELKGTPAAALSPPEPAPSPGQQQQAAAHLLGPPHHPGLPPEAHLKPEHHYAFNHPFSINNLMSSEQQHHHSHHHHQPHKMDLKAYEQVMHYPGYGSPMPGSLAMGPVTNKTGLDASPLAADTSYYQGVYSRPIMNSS
Sequence of Transcription factor E2F1 (Homo sapiens) (Q01094 whole entry, looked up): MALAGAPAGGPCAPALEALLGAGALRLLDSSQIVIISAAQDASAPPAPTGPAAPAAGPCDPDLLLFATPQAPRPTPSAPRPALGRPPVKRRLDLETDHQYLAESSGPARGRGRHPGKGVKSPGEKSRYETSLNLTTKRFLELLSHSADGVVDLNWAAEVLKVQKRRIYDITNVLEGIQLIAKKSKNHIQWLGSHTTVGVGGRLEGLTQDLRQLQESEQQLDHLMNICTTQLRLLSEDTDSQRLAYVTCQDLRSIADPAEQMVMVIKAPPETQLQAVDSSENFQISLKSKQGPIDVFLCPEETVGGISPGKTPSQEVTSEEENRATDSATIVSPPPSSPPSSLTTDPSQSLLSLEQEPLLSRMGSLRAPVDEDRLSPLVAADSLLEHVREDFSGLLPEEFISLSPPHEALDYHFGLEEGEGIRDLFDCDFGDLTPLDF
Sequence of CCAAT/enhancer-binding protein beta (Homo sapiens) (P17676 whole entry, looked up): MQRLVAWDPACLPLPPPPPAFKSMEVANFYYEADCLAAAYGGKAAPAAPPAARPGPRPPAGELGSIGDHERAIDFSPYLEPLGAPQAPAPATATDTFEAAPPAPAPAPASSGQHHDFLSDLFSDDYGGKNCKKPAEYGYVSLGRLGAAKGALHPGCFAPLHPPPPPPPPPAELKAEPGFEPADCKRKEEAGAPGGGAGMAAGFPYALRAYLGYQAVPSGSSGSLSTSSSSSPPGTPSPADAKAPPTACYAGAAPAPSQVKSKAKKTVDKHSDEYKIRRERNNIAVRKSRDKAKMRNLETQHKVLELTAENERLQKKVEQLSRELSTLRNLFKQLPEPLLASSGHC
Sequence of Aryl hydrocarbon receptor (Homo sapiens) (P35869 whole entry, looked up): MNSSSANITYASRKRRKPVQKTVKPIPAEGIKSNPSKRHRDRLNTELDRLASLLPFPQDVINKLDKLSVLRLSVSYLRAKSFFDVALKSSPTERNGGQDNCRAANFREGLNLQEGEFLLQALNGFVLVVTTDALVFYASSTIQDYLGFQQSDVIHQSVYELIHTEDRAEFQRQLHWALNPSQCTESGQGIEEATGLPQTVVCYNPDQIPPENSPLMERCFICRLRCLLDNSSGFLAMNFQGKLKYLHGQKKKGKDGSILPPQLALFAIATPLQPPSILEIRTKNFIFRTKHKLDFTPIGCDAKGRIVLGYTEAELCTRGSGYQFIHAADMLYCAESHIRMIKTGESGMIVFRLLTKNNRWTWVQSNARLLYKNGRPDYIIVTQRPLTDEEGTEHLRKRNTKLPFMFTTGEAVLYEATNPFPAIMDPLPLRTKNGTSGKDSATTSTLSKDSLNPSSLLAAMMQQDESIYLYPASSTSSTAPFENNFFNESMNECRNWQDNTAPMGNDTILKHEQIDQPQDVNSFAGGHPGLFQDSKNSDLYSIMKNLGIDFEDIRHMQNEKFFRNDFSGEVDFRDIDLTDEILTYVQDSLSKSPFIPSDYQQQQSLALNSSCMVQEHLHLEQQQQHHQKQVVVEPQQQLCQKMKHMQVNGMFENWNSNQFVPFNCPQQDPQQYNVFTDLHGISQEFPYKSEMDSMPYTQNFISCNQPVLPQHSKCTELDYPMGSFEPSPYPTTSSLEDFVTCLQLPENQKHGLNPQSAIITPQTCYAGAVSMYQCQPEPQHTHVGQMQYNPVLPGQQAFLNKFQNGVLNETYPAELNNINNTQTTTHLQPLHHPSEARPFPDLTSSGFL

As for `CCOC(=S)SSC(=S)OCC`, the compound was called inactive in [1], in experiment [2], in experiment [3], in experiment [4], in experiment [5] and in experiment [6]. Further, the compound was classed as inactive in experiment [7], in experiment [8], in [9], in experiment [10], in experiment [11] and in experiment [12]. Moreover, the compound was classed as inactive in experiment [13], in [14], in [15] and in [16].

In general, AC50 refers to the midpoint of the concentration-response curve, whichever way the signal moves. In the case of `C#C[C@]1(O)CC[C@H]2[C@@H]3CCC4=Cc5oncc5C[C@]4(C)[C@H]3CC[C@@]21C`, the AC50 was 41.2 µM (active) in [1]; 14.5 µM (active) in experiment [4]; 26.2 µM (active) in [6]; 53.8 µM (active) in [17]; 21.9 µM (active) in experiment [10]; 26.1 µM (active) in experiment [12]. Moreover, the results for the AC50 in experiment [14], in experiment [15] and in experiment [16] were 60.4 µM (active), 54.6 µM (active) and 60.9 µM (active), respectively. Besides, the result in experiment [2], in experiment [3], in experiment [5], in [7], in experiment [8] and in experiment [18] was inactive. Moreover, the compound was called inactive in [11] and in experiment [13].

For the compound `CC(C)CCCCCCCOC(=O)c1ccc(C(=O)OCCCCCCCC(C)C)c(C(=O)OCCCCCCCC(C)C)c1`, the result in experiment [1], in experiment [2], in [3], in [4], in experiment [5] and in [6] was inactive. Besides, the result in experiment [7], in experiment [8], in experiment [17], in [10], in experiment [11] and in experiment [13] was inactive. Moreover, the outcome in [14], in experiment [15] and in experiment [16] was inactive.

Turning to `O=CCCc1ccccc1`, the call in experiment [1], in experiment [2], in [3], in experiment [4], in experiment [5] and in experiment [6] was inactive. Also, the compound was called inactive in experiment [7], in experiment [8], in experiment [17], in experiment [18], in experiment [10] and in experiment [11]. Besides, the outcome in [13], in [14], in experiment [15] and in experiment [16] was inactive.

Take `CC1=CC(=O)NS(=O)(=O)O1`: the call in experiment [1], in experiment [2], in experiment [3], in experiment [4], in experiment [5] and in [6] was inactive. The result in experiment [7], in [8], in experiment [9], in experiment [17], in [10] and in experiment [11] was inactive. The outcome in [12], in experiment [13], in experiment [14], in [15] and in experiment [16] was inactive.

With `CCCCO`, the outcome in experiment [1], in experiment [2], in experiment [3], in [4], in [5] and in experiment [6] was inactive. Moreover, the compound was classed as inactive in experiment [7], in [8], in experiment [17], in experiment [18], in experiment [10] and in [11]. Further, the compound was called inactive in experiment [12], in experiment [13], in experiment [14], in [15] and in experiment [16].

Consider `OCCN1CCNCC1`, for which the compound was classed as inactive in experiment [1], in [2], in [3], in experiment [4], in experiment [5] and in experiment [6]. The outcome in experiment [7], in [8], in [9], in experiment [18], in experiment [10] and in experiment [11] was inactive. For the same compound, the compound was called inactive in experiment [13], in [14], in experiment [15] and in experiment [16].
